This is an account of results in PubChem BioAssay (EPA / NIEHS).

Inconclusive results are not listed. Active and inactive are the calls of the source. Rule for the calls: active = hit-call score of the fitted dose curve at least 0.9, where 1 is the maximum; inconclusive = response in the unintended direction; inactive = score below 0.9.

Assay [1] has as its target guinea pig Opioid, Kappa 1 Receptor (OpiateK), OPRK1 (gene 100135587) (UniProt P41144). Kind of assay: NVS_GPCR_gOpiateK: NovaScreen (NVS) G Protein-Coupled Receptor Assay for guinea pig Opioid, Kappa 1 Receptor (OpiateK) (AID 2283252).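 Note: active means reduced radioligand binding relative to DMSO.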 In outline: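 Guinea pig cerebellar membranes, radioligand displacement with filter-based scintillation counting, 2 h after dosing. Primary screen single concentration 25 uM in duplicate; actives retested in concentration series; loss of binding fitted versus DMSO.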

The target in assay [2] is human Serotonin, 5-Hydroxytryptamine Receptor 7 (5HT7), HTR7 (gene 3363) (UniProt P34969). The assay is described as follows: NVS_GPCR_h5HT7: NovaScreen (NVS) G Protein-Coupled Receptor Assay for human Serotonin, 5-Hydroxytryptamine Receptor 7 (5HT7) (AID 2283255).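 Note: hits reduce specific radioligand binding relative to DMSO.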 In outline: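 Radioligand displacement on membranes from CHO cells expressing human 5HT7, 1 h incubation, filter-based scintillation counting. Primary screen used a single 25 uM concentration in duplicate; actives were followed up in concentration series.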
human Serotonin, 5-Hydroxytryptamine Receptor 7 (5HT7), HTR7 (gene 3363), sequence (P34969 whole entry, looked up): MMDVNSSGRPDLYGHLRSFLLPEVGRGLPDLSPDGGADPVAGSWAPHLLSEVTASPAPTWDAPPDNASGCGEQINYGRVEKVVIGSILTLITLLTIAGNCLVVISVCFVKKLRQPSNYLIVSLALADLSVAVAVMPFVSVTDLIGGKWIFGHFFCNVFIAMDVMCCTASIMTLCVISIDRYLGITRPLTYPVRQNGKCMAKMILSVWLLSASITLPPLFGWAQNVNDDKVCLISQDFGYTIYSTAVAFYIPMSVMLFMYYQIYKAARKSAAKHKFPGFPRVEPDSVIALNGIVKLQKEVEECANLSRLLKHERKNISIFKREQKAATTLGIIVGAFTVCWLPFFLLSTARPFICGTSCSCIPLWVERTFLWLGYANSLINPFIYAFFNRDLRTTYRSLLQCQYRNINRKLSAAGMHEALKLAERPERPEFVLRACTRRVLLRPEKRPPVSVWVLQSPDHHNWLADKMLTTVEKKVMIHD

For assay [3], the target named is guinea pig Leukotriene D4 Receptor (LTD4), CYSLTR1 (gene 100135514) (UniProt Q2NNR5). The assay is described as follows: NVS_GPCR_gLTD4: NovaScreen (NVS) G Protein-Coupled Receptor Assay for guinea pig Leukotriene D4 Receptor (LTD4) (AID 2283248). In outline:
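Radioligand displacement on guinea pig lung membranes, 1 h incubation, filtration and scintillation counting; DMSO as negative control. Duplicate 25 uM primary screen, then singleton concentration-response up to 50 uM.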

Assay [4] deals with human Serotonin, 5-Hydroxytryptamine Receptor 6 (5HT6), HTR6 (gene 3362) (UniProt P50406). The assay is described as follows: NVS_GPCR_h5HT6: NovaScreen (NVS) G Protein-Coupled Receptor Assay for human Serotonin, 5-Hydroxytryptamine Receptor 6 (5HT6) (AID 2283253). In outline:
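Radioligand binding to 5HT6 in HEK293-derived membranes, cell-free, 1 h after dosing; bound ligand measured by filter-based scintillation counting. Primary screen in duplicate at 25 uM; actives retested in concentration series.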

Assay [5] deals with guinea pig Leukotriene B4 Receptor (LTB4), gene 100379538. Kind of assay: NVS_GPCR_gLTB4: NovaScreen (NVS) G Protein-Coupled Receptor Assay for guinea pig Leukotriene B4 Receptor (LTB4) (AID 2283247). In outline: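 Radioligand displacement on guinea pig spleen membranes, filter-based scintillation counting 2 h after dosing. Primary duplicate single point at 25 uM; hits over threshold (e.g. 30% inhibition) run in concentration-response up to 50 uM, DMSO baseline.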

Assay [6] addresses Adenosine receptor A1 (Bos taurus) (UniProt P28190). The assay is described as follows: NVS_GPCR_bAdoR_NonSelective: NovaScreen (NVS) G Protein-Coupled Receptor Assay for bovine Adenosine Receptor (AdoR), Non-selective Binding (AID 2283244). An outline of the steps:
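Bovine striatal membranes, radioligand displacement binding, 1 h after dosing, filter-based scintillation counting. Screened in duplicate at 25 uM, then concentration-response up to 50 uM; loss of specific binding relative to DMSO.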

Assay [7] has as its target human Adenosine A1 Receptor (AdoRA1), ADORA1 (gene 134) (UniProt P30542). The assay is described as follows: NVS_GPCR_hAdoRA1: NovaScreen (NVS) G Protein-Coupled Receptor Assay for human Adenosine A1 Receptor (AdoRA1) (AID 2283254). An outline of the steps:
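Radioligand binding was run on human cortical membranes, cell-free, with filter-based scintillation counting 1 h after dosing. The primary screen was duplicate at 25 uM, followed by concentration series. Signal loss versus DMSO was fitted positive-direction.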

The target of assay [8] is human Adenosine A2a Receptor (AdoRA2a), ADORA2A (gene 135) (UniProt P29274). The assay is described as follows: NVS_GPCR_hAdoRA2a: NovaScreen (NVS) G Protein-Coupled Receptor Assay for human Adenosine A2a Receptor (AdoRA2a) (AID 2283256). An outline of the steps: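 Radioligand displacement on HEK293-derived membrane protein, cell-free; filter-based scintillation counting 1.5 hours after dosing, loss of signal vs DMSO. Single-point duplicate screen at 25 uM, actives retested in concentration series.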
human Adenosine A2a Receptor (AdoRA2a), ADORA2A (gene 135), sequence (P29274 whole entry, looked up): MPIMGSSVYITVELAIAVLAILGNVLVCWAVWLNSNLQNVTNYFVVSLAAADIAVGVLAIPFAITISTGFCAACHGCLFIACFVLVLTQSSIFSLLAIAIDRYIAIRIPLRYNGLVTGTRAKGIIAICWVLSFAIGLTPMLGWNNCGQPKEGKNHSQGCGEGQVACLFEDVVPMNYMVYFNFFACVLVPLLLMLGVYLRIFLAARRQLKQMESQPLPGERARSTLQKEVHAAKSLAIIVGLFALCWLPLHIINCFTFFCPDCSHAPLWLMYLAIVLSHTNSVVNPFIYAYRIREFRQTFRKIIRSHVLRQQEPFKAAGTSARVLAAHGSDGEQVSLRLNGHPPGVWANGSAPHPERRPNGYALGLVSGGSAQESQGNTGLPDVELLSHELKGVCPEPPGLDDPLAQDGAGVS

Assay [9] can be described thus: NVS_GPCR_bNPY_NonSelective: NovaScreen (NVS) G Protein-Coupled Receptor Assay for bovine Neuropeptide Y (NPY) Receptor, Non-selective Binding (AID 2283245). An outline of the steps:
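Bovine hippocampal membranes incubated 1 hour with radioligand and test chemical. Bound ligand measured by filter-based scintillation counting. Single-concentration screen at 25 uM in duplicate, then concentration-response up to 50 uM.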

human Serotonin, 5-Hydroxytryptamine Receptor 6 (5HT6), HTR6 (gene 3362), sequence (P50406 whole entry, looked up): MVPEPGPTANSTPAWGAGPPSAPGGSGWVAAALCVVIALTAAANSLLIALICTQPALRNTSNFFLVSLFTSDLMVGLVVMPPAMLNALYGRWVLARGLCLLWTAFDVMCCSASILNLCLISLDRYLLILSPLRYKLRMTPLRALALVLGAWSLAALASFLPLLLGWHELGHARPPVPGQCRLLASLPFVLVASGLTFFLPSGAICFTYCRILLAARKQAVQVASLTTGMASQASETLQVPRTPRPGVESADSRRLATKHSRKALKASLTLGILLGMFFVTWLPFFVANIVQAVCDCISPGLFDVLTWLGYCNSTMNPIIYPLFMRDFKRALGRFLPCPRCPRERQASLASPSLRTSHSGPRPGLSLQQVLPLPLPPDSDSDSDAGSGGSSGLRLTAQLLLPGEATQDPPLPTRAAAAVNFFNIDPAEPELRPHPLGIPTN
guinea pig Opioid, Kappa 1 Receptor (OpiateK), OPRK1 (gene 100135587), sequence (P41144 whole entry, looked up): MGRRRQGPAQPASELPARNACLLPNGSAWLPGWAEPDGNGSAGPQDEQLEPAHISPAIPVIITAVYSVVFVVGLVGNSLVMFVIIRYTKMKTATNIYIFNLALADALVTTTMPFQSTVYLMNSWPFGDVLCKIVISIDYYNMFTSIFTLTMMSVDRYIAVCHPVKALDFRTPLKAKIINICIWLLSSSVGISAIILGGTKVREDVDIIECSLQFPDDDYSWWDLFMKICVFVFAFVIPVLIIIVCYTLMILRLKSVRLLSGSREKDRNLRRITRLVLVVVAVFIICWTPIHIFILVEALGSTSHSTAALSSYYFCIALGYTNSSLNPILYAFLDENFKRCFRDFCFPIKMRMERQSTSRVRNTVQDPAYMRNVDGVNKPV
human Adenosine A1 Receptor (AdoRA1), ADORA1 (gene 134), sequence (P30542 whole entry, looked up): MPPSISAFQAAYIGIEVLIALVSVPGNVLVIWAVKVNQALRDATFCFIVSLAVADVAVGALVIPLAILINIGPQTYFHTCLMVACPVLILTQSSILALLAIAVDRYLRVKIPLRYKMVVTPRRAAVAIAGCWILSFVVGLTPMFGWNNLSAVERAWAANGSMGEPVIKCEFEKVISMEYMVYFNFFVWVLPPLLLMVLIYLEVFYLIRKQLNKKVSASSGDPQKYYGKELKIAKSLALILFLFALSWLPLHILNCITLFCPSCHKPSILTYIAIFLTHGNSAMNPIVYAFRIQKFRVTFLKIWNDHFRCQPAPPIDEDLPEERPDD
Adenosine receptor A1 (Bos taurus), sequence (P28190 whole entry, looked up): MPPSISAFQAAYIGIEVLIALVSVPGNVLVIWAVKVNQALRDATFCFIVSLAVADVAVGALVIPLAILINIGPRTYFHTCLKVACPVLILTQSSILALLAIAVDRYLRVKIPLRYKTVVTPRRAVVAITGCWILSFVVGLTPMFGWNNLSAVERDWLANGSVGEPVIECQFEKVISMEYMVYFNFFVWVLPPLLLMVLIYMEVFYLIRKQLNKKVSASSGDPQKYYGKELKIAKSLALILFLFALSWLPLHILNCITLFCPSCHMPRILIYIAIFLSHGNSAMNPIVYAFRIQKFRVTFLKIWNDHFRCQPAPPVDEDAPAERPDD
guinea pig Leukotriene D4 Receptor (LTD4), CYSLTR1 (gene 100135514), sequence (Q2NNR5 whole entry, looked up): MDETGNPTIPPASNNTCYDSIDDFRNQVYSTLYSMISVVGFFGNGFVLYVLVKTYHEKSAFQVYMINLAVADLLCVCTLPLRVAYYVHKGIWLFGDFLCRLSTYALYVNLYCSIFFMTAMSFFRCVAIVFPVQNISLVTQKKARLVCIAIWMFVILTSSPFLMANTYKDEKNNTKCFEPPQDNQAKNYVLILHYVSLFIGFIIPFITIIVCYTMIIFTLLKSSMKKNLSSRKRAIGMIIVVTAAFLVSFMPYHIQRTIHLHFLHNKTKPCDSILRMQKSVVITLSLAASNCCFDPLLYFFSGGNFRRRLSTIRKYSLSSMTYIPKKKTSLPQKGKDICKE

With `O=C(O)c1[nH]n(-c2ccc(S(=O)(=O)O)cc2)c(=O)c1N=Nc1ccc(S(=O)(=O)O)cc1`, the AC50 (commonly the midpoint of the concentration-response curve, whichever way the signal moves) in [1] is 43.3 µM (active). Moreover, in assay [2], the outcome was inactive.
On to `CCCCCCCCCCCCCCOS(=O)(=O)O`, for which the AC50 was 9.7 µM (active) in [3], 39.1 µM (active) in assay [4] and 16.5 µM (active) in assay [2].
In the case of `O=C1CCCCC1`, the call in assay [1] was inactive.
For `CCc1cc(C2=C(C(=O)O)N(c3ccccc3C(F)(F)F)S(=O)(=O)c3ccccc32)cc2c1OCO2`, the half-maximal activity concentration (AC50) in assay [5] is 3.48 µM (active). The compound was classed as inactive in assay [1].
On to `O=Cc1ccccc1C=O`, for which, in assay [5], the compound was called inactive. Besides, the half-maximal activity concentration (AC50) in [1] was 9.81 µM (active).
Turning to `Cc1cc(SC2=C(O)C[C@@](CCc3ccc(N)cc3)(C(C)C)OC2=O)c(C(C)(C)C)cc1CO`, the result in assay [6] was inactive.
For `Nc1nc(Cl)nc2c1ncn2[C@H]1C[C@H](O)[C@@H](CO)O1`, the half-maximal activity concentration (AC50) in assay [6] is 10.6 µM (active); in assay [7], 8.99 µM (active); in assay [8] it was 13.1 µM (active).
As to `C#CC(O)C(CC)CCCC` (centres undefined), the half-maximal activity concentration (AC50) in assay [5] is 2.8 µM (active).
As to `CC1(C)C(=O)NC(=O)N1CO`, the result in [4] was inactive.
For the compound `CCC(C)N(C)C(=O)c1cc2ccccc2c(-c2ccccc2Cl)n1` (centres undefined), the results for the AC50 in assay [1], in assay [7] and in assay [8] were 1.91 µM (active), 6.11 µM (active) and 7.37 µM (active), respectively.
`NC(=Nc1ccccc1)Nc1ccccc1`: the AC50 is 25 µM (active) in assay [1] and 11.8 µM (active) in [2].
With `CCN(CC)CCOc1ccc(C(=C(Cl)c2ccccc2)c2ccccc2)cc1`, the AC50 was 30 µM (active) in [9]; 5.6 µM (active) in assay [4]; 11 µM (active) in assay [7]; 3.31 µM (active) in assay [2]; 11.6 µM (active) [middle of 4 runs] in [8]. Also, the outcome in [1] was inactive.
As for `CC(C)(C)c1ccccc1`, in assay [2], the call was inactive.
As for `Cc1cc(Cc2ccc(N)c(C)c2)ccc1N`, in [8], the compound was classed as inactive.
